Among the data in PubChem BioAssay AID602340 (Broad Institute, 2012) are rescue of ATP level values, retold here.

“And” between values parts separate entries of the source, which are not always exact repeats. Equal entries are not always repeated. Screen size: about 330,000 compounds; about 2,600 (0.79%) were called active.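 The calls were made as follows: active = mean ATP rescue above about 67%, or every replicate alone reaching that limit (limit read from the data, passing the limit was not always enough); inconclusive = no clear call, values can overlap the other calls; inactive = mean under the limit and some replicate under it.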 The list comes from a sample in which actives are over-represented; it also holds similar structures and randomly drawn compounds. Where a structure was tested more than once in an assay, its records may differ in their call.

A short description of this experiment: suppressors of statin myotoxicity in C2C12 myotubes, primary screen, cell-based, single point, plate reader (AID 602340).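 Also: myotubes were challenged with 10 µM simvastatin during compound exposure.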 The settings on record: C2C12 myotubes + simvastatin, ATP luminescence, 48 h; at 7.49 µM; stronger effect = higher value; scaled: DMSO 0, geranylgeraniol control 100.
Take `CC1=CC(=O)C=CC1(C)C(Cl)(Cl)Cl` (configuration not stated): the rescue of ATP level was 112% (active).

Consider `Cc1ccc(SCC(=O)NC(=O)NCc2ccco2)c(C)c1`, for which the rescue of ATP level is 95.8% (active).

As to `CO[C@H]1CN(C)C(=O)c2ccc(NC(=O)C3CC3)cc2OC[C@@H](C)N(C)C[C@H]1C`, the rescue of ATP level was 2.87% (inactive).

As to `Cc1ccc(C2=NN(C(=O)CSc3nc(N)cc(N)n3)C(c3ccco3)C2)cc1` (configuration not stated), the rescue of ATP level was 159% (active).

For the compound `CNC(=O)C[C@H]1CC[C@@H]2[C@H](COc3ccc(NC(=O)Nc4cccc(F)c4)cc3C(=O)N2C)O1`, the rescue of ATP level was -6.73% (inactive).

Turning to `CS(=O)(=O)c1ccc(C(=O)NNC(=O)c2cccs2)cc1`, the rescue of ATP level was 19.1% (inactive).

In the case of `O=C(C[C@H]1C=C[C@H](NC(=O)NC2CCCCC2)[C@H](CO)O1)NCc1ccccc1`, the rescue of ATP level is 2.53% (inactive).

As for `N#Cc1ncc(C(F)(F)F)cc1Oc1cccnc1`, the rescue of ATP level is -4.63% (inactive).

Consider `CCc1noc(C)c1C(=O)Nc1nc(-c2ccccc2)cs1`, for which the rescue of ATP level was -35.8% (inactive).

In the case of `O=C(NN=Cc1ccccc1O)C(=O)NN=Cc1ccccc1O`, the rescue of ATP level is 1.41% (inactive).

As to `C[C@H](CO)N1C[C@H](C)[C@@H](CN(C)C(=O)Nc2ccccc2)Oc2ccc(N(C)C)cc2C1=O`, the rescue of ATP level is 4.49% (inactive).

Take `C[C@H]1CN([C@@H](C)CO)C(=O)Cc2cc(NS(=O)(=O)c3ccc(F)cc3)ccc2O[C@H]1CN(C)Cc1ccc(C(F)(F)F)cc1`: the rescue of ATP level was 15.6% (inactive).

Regarding `COc1cc(/C=N/NC(=O)CNC(=O)c2ccncc2)ccc1OC(C)=O`, the rescue of ATP level is -8.66% (inactive).

Turning to `CCCN1CCN(C(=O)CCCNC(=O)c2ccc(Cl)cc2)CC1`, the rescue of ATP level is -1.82% (inactive).

Consider `C[C@H]1CN([C@@H](C)CO)S(=O)(=O)c2ccc(Br)cc2O[C@H]1CN(C)C(=O)C1CC1`, for which the rescue of ATP level was 4.28% (inactive).

On to `CO[C@H]1CN(C)C(=O)c2ccc(NC(=O)C3CC3)cc2OC[C@H](C)N(CCc2ccccc2)C[C@H]1C`, for which the rescue of ATP level is 15.6% (inactive).

With `CO[C@@H]1CN(C)C(=O)c2cc(NC(C)=O)ccc2OC[C@H](C)N(Cc2ccccc2F)C[C@@H]1C`, the rescue of ATP level is -2.5% (inactive).

`C[C@@H]1CCCCO[C@@H](CN(C)C(=O)NC2CCCCC2)[C@H](C)CN([C@H](C)CO)C(=O)c2cc(NC(=O)Nc3cccc4ccccc34)ccc2O1`: the rescue of ATP level is -71% (inactive).

For the compound `CCCNC(=O)Nc1ccc2c(c1)OC[C@@H](C)N(C(=O)c1ccccc1F)C[C@H](C)[C@@H](OC)CN(C)C2=O`, the rescue of ATP level was -10.8% (inactive).

As for `COCC(=O)N(C[C@H]1N[C@H](CO)[C@H]1c1ccc(C2=CCCCC2)cc1)C(C)C`, the rescue of ATP level was -22.7% (inactive).

Consider `Cc1ccc2nc(Nc3ccccc3O)nc(-c3ccccc3)c2c1`, for which the rescue of ATP level was 134% (active).

With `C[C@@H]1CN([C@@H](C)CO)C(=O)c2cccc(NS(=O)(=O)c3ccc(F)cc3)c2O[C@H]1CN(C)C(=O)NC1CCCCC1`, the rescue of ATP level is 88.2% (active) and -10.4% (inactive).

With `COCC(=O)Nc1ccc2c(c1)C(=O)N(C)[C@@H]1CC[C@H](CC(=O)NCC3CCCCC3)O[C@H]1CO2`, the rescue of ATP level is 13.3% (inactive).

As for `CO[C@@H]1CN(C)C(=O)c2ccc(NS(=O)(=O)c3cccc(F)c3)cc2OC[C@H](C)N(C(=O)Cc2cccnc2)C[C@@H]1C`, the rescue of ATP level was 19.8% (inactive).

For the compound `CC1(C(=O)O)CCCN(C(=O)/C=C/c2ccccc2)C1` (configuration not stated), the rescue of ATP level is 2.47% (inactive).

Take `C=CCNC(=S)N/N=C/c1ccc(OCc2ccccc2)cc1`: the rescue of ATP level was 106% (active).

With `CC(=O)c1c(C)n(-c2ccc(N(C)C)cc2)c2ccc(OCC(N)=O)cc12`, the rescue of ATP level was 83.1% (active).

For the compound `O=C(CSc1nc(-c2ccco2)cc(C(F)(F)F)n1)N1CCc2ccccc2C1`, the rescue of ATP level is 2.99% (inactive).

In the case of `C[C@H](CO)N1C[C@H](C)[C@@H](CN(C)Cc2ccc(-c3ccccc3)cc2)Oc2ccc(NC(=O)CCC(F)(F)F)cc2CC1=O`, the rescue of ATP level was 74.7% (active).

With `O=C(OCCOc1ccccc1F)c1cc(S(=O)(=O)N2CCOCC2)ccc1F`, the rescue of ATP level is 12.7% (inactive).

In the case of `CCCCOC(=O)Nc1sc2nc(C)cc(C)c2c1-n1cccc1`, the rescue of ATP level was 66.9% (active).

On to `COc1ccc(NC(=O)N(C)C[C@H]2Oc3ncc(C#C[C@@H](C)O)cc3C(=O)N([C@H](C)CO)C[C@H]2C)cc1`, for which the rescue of ATP level is 12.8% (inactive) and -6.34% (inactive) and 21.2% (inactive).

Regarding `CC(C)NC(=O)N1[C@H](CO)[C@@H]2c3ccccc3N(C(=O)c3ccccc3F)C[C@@H]21`, the rescue of ATP level is 6.22% (inactive).

For the compound `COc1ccc(NC(=O)N(C)C[C@H]2Oc3ccc(N(C)C)cc3C(=O)N([C@H](C)CO)C[C@H]2C)cc1`, the rescue of ATP level is 34.1% (inactive).

As to `CCN(CC)Cc1cc(C(C)=O)ccc1O`, the rescue of ATP level is 16.6% (inactive).

For `Cc1ccc(S(=O)(=O)N/N=C\c2cc3c(cc2[N+](=O)[O-])OCO3)cc1`, the rescue of ATP level was 2.88% (inactive).

Take `CCCC(=O)N(CCc1ccccc1)Cc1nc2ccccc2c(=O)[nH]1`: the rescue of ATP level is 4.48% (inactive).

Take `CN1C(C(=O)NCc2ccco2)CC2Cn3c(nc4ccccc43)C21` (configuration not stated): the rescue of ATP level was 2.87% (inactive).

For `COc1ccc(-c2cc(C(=O)Nc3ccccc3O)c3ccccc3n2)cc1`, the rescue of ATP level was 14.3% (inactive).

Regarding `C[C@@H](NC(=O)C[C@@H]1CC[C@H](NC(=O)Cc2ccccn2)[C@H](CO)O1)c1ccccc1`, the rescue of ATP level is 4.66% (inactive).

In the case of `CCc1ccc(N2CC(C(=O)NC3=NCCS3)CC2=O)cc1` (configuration not stated), the rescue of ATP level is 109% (active).

For `CCCNC(=O)N[C@@H]1C=C[C@H](CC(=O)NC2CCC2)O[C@H]1CO`, the rescue of ATP level was 1.32% (inactive).
